Data as given in PubChem BioAssay (NCI).
About 83,000 compounds went through this panel and 20% of them were active in at least one assay; those are over-represented in the sample as a whole.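 Plates (96-well) were seeded with cells, treated with compound at one concentration, and incubated for 48 hours before percent growth was determined.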 A number with no mark means an inactive call. Activity calls are given as the source filed them. How the source made its calls: active means growth percent below 10; inactive means the rest.

Assays:
Assay in all cases: NCI-60 one-dose screen, 48 h (100 = growth as untreated, 0 = no growth, -100 = all killed)
Details in all cases: 10 µM unless noted
[1] = tested on: NCI-H23 lung
[2] = tested on: NCI-H226 lung
[3] = tested on: NCI-H322M lung
[4] = tested on: HOP-62 NSCLC
[5] = tested on: NCI-H460 lung
[6] = tested on: HOP-92 NSCLC
[7] = tested on: NCI-H522 lung
[8] = tested on: A549/ATCC NSCLC
[9] = tested on: 786-0 renal
[10] = tested on: COLO 205 colon

SMILES | growth [1] | growth [2] | growth [3] | growth [4] | growth [5] | growth [6] | growth [7] | growth [8] | growth [9] | growth [10]
CC1(C)OB(O)c2cc(-c3nc4ccc5[nH]ncc5c4c4c3CCCC4)ccc21 | 62.8% | 55% | 57% | 68.2% | 34.1% | 73.9% | 77.9% | 56.4% | 66.1% | 80.9%
Nc1nc(N)c2c(n1)NC(c1ccc(Cl)cc1)C1CCc3ccccc3C1=N2 (configuration not stated) | 47.2% | 60.2% | 71.7% | 84.2% | 22.7% | 94.3% | 76.7% | 64% | 64.4% | 51.6%
C=CCN1C(=O)c2cccc3c(N4CCOCC4)ccc(c23)C1=O | 8.01% (active) | -2.43% (active) | -56.6% (active) | 26.4% | 8.52% (active) | 21.1% | -1.11% (active) | 3.05% (active) | 26.2% | -21.8% (active)
N#Cc1cncc(-c2ccc3ncnc(Nc4cccc(Cl)c4)c3c2)c1 | 62.4% | 69.9% | 28.7% | 61.5% | 75.2% | 18.6% | 65.2% | 62.3% | 61.6% | 96.6%
C/C(=N\O)c1ccc(NC(=O)CSc2nnc(-c3cc(-c4ccc(S(C)(=O)=O)cc4)nc4ccccc34)n2-c2ccccc2)cc1 | 99.2% | 90.3% | 91.7% | 98.7% | 90.4% | 80.7% | 82.2% | 81.3% | 93.9% | 102%
C[C@H](C(=O)N(CCc1ccc(Cl)c(Cl)c1)Cc1cncs1)[C@@H]1CC[C@H](C[C@H](C)n2cc(CN3CCC(c4ccc(Cl)cc4)CC3)nn2)O1 | 98.2% | 85% | 92.7% | 101% | 103% | 106% | 86.7% | 96.3% | 93.2% | 97.6%
O=C1/C=C/[C@@H](O)[C@@H]2C[C@@H](O)C[C@H]2/C=C/CCC[C@@H](O)CCO1 | 77.1% | 77.3% | 99.3% | 103% | 110% | 98% | 108% | 89.3% | 61.5% | 114%
CC1C(/C=N/NC(N)=S)C(C#N)(C#N)C1(C#N)C#N (configuration not stated) | 101% | 101% | 102% | 105% | 99.8% | 92.9% | 99.4% | 100% | 104% | 115%
COc1cc(OC)c(C(=O)C(CN(C)C)CN(C)C)cc1OC | 96.5% | 108% | 108% | 84.7% | 109% | 40% | -73.7% (active) | 109% | 7.98% (active) | -85.4% (active)
C=CCOC(=O)C1=C(C)N(CC)C(=O)NC1c1c(Cl)n(C)c2ccccc12 (configuration not stated) | 96% | 106% | 78.8% | 103% | 99% | 68.1% | 85.3% | 87.6% | 95.7% | 108%
Cn1c2c(c3ccc(Cl)c(Cl)c31)C(C#N)C(C)(C)NC2=O (configuration not stated) | 97.6% | 59.4% | 91.4% | 90.7% | 91% | 72.8% | 55.8% | 89.5% | 69.3% | 92.2%
COc1ccc(C2=NN(C(C)=O)C(c3cn(-c4ccccc4)nc3-c3ccc(Cl)cc3)C2)cc1 (configuration not stated) | 9.25% (active) | 33.6% | 47.8% | -19.3% (active) | 5.58% (active) | 18.1% | 47.5% | 14.3% | -17.5% (active) | 4.9% (active)
C=C(C)[C@@H]1CC[C@]2(C(N)=O)CC[C@]3(C)[C@H](CC[C@@H]4[C@@]5(C)CC[C@H](OCCC#N)C(C)(C)[C@@H]5CC[C@]43C)[C@@H]12 | 91.3% | 84.1% | 73.3% | 95% | 79% | 78.1% |  | 74.6% | 94.8% | 86.1%
NC1=Nc2cc(OCCCCN3Cc4ccccc4C3)c(OCC3CC3)cc2C12CCCC2 | 66.9% | 37.7% | 75.7% | 73.2% | 23.2% | 29.4% | 67.3% | 67.5% | 56.2% | -74.5% (active)
Nc1c(C(=O)Nc2cccc(Cl)c2)sc2nc3c(cc12)CCCC3 | 103% | 83.6% | 108% | 91.8% | 100% | 82.7% |  | 81.7% | 89% | 92.2%
CCOC(=O)c1c(C)nc2ccccc2c1/C=C/c1cccs1 | 57.6% | 72.4% | 89.1% | 84.7% | 85.2% | 68.6% |  | 64.9% | 89.7% | 84.5%
O=C(Nc1ccccc1[N+](=O)[O-])c1ccc(Cl)c(Cl)c1 | 86.6% | 79.9% | 101% | 102% | 93.4% | 69.7% |  | 104% | 105% | 110%
CN1CCN(C(=O)C(C)(C)c2ccc(C(=O)Nc3cn4cc(-c5ccncc5)ccc4n3)cc2)CC1 | 10.1% | 9.69% (active) | 17% | 4.05% (active) | 10.8% | 3.02% (active) |  | 10.2% | -19.9% (active) | 2.48% (active)
COc1ccc(Nc2ncccc2/C=C/C(=O)c2cc(OC)c(OC)c(OC)c2)cc1 | -8.11% (active) | -43.2% (active) | 52% | -19.2% (active) | -44.9% (active) | -33.8% (active) |  | -57.1% (active) | -64.2% (active) | -77% (active)
CC1=C(CCC(C)NCc2ccc(OCCCN3CCCCC3)cc2)C(C)(C)CCC1 (configuration not stated) | -42.9% (active) | -32.7% (active) | -40.5% (active) | -67.6% (active) | -77% (active) | -83% (active) |  | -64.2% (active) | -85.6% (active) | -70.9% (active)
O=C1NC(=O)/C(=C/c2c(-c3ccccc3)nc3sc(COc4ccccc4)nn23)S1 | 86% | 93.5% | 96% | 102% | 102% | 66.4% |  | 96.6% | 81.6% | 132%
O=C(O)COc1ccc(Cl)c(Cl)c1 | 99% | 94.1% | 120% | 100% | 109% | 90.2% |  | 107% | 104% | 115%
COC(=O)c1cc(Br)ccc1O | 110% | 101% | 105% | 103% | 109% | 86.6% |  | 99.9% | 96.7% | 112%
COc1ccc(/C=C/c2ccc3ccccc3n2)c(OC)c1 | 74.3% | 86.1% | 75.4% | 74.4% | 75.5% | 46.8% |  | 79.6% | 96.1% | 85.9%
O=C(Cc1ccc(NC(=O)c2cccc(Cl)c2)cc1)NCc1ccccc1 | 73.2% | 87% | 73.9% | 46.6% | 28.8% | 72.2% | 55.1% | 43.9% | 53.6% | 39.3%
CSC1=Nc2c(c(C)c(-c3ccccc3)n2CCCC(=O)O)C2=NC(=O)C[C@H](C)N12 | 105% | 110% | 102% | 89.7% | 102% | 94.3% |  | 101% | 102% | 119%
Cc1ccc(-c2nc(-c3cn(C)c4ncccc34)cs2)cc1 | -7.81% [100 µM] (active) | -35.3% [100 µM] (active) | -32% [100 µM] (active) | -63.3% [100 µM] (active) | -48.5% [100 µM] (active) | -47.2% [100 µM] (active) |  | 7.36% [100 µM] (active) | -52.8% [100 µM] (active) | -60.5% [100 µM] (active)
